This is part of a sample that, as a whole, favours compounds with a hit. Of some 83,000 tested, about 20% had one in any assay.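 Growth was measured after 48 h exposure to one concentration of compound in 96-well plates. Values under 10 count as active.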 Calls of active or inactive are those of the source.
How the values were obtained:
Test in all cases: NCI-60 one-dose screen, 48 h (100 = growth as untreated, 0 = no growth, -100 = all killed)
Conditions in all cases: 10 µM unless noted
[1] = tested on: NCI-H23 lung
[2] = tested on: NCI-H322M lung
[3] = tested on: HOP-62 NSCLC
[4] = tested on: NCI-H460 lung
[5] = tested on: HOP-92 NSCLC
[6] = tested on: NCI-H522 lung
[7] = tested on: A549/ATCC NSCLC
[8] = tested on: 786-0 renal
[9] = tested on: COLO 205 colon
[10] = tested on: DU-145 prostate
[11] = tested on: K-562 leukemia
[12] = tested on: MALME-3M melanoma
[13] = tested on: MDA-MB-231 breast
[14] = tested on: RXF 393 renal
[15] = tested on: SF-268 CNS
[16] = tested on: SF-295 CNS
[17] = tested on: SF-539 CNS
[18] = tested on: UACC-257 melanoma
[19] = tested on: M14 melanoma
[20] = tested on: HCT-15 colon

Measured: growth

O=c1oc2ccc(I)cc2c(=O)n1-c1ccc(I)cc1F
inactive: [9] 44.5% | [10] 15.8%
active: [1] 4.94% | [2] 7.17% | [3] -8.24% | [4] 0.977% | [5] -10.4% | [6] -16.1% | [7] 6.24% | [8] 2.44% | [11] 5.58% | [12] -27.7% | [13] -9.68% | [14] -3.51% | [15] 8.4% | [16] -56.6% | [17] 2.15% | [18] -20.3% | [19] -2.96% | [20] 2%

O=c1c2cc(F)cc(Cl)c2sc2c(Cl)nc3ccccc3c12
inactive: [1] 90.5% | [2] 97.8% | [3] 89.4% | [4] 100% | [5] 99.3% | [6] 77% | [7] 111% | [8] 110% | [9] 116% | [10] 109% | [11] 110% | [12] 88.9% | [13] 84% | [14] 100% | [15] 98.5% | [16] 101% | [17] 97% | [18] 114% | [19] 99.5% | [20] 103%

COc1ccc(-c2nc(-c3ccccc3)c(-c3ccccc3)[nH]2)cc1OC1CCCCC1
inactive: [1] 89% | [2] 84.9% | [3] 105% | [4] 88.3% | [5] 69.6% | [6] 88.3% | [7] 85.5% | [8] 102% | [9] 98.1% | [10] 99.7% | [11] 81.4% | [12] 73% | [13] 67% | [14] 105% | [15] 84.4% | [16] 80.9% | [17] 102% | [18] 93.8% | [19] 92.2% | [20] 93.4%

O=C(Nc1ccc(N2CCNCC2)cc1)c1[nH]ncc1Nc1cc(C2CC2)ncn1
inactive: [1] 44.3% | [2] 37.6% | [3] 66.4% | [4] 38.9% | [5] 78.1% | [6] 25.2% | [7] 33.2% | [8] 56.7% | [9] 24% | [10] 70.6% | [11] 24.2% | [12] 61.5% | [13] 81.1% | [14] 46.5% | [15] 60% | [16] 76.9% | [17] 46.1% | [18] 75.9% | [19] 45.3% | [20] 35.6%

O=C(CSc1ccc2nnc(-c3cccc(F)c3)n2n1)Nc1ccc2c(c1)OCO2
inactive: [1] 76.5% | [2] 85% | [3] 81.4% | [4] 81.1% | [6] 85.4% | [7] 52.8% | [8] 93.6% | [9] 112% | [10] 77.1% | [11] 74.2% | [12] 81% | [13] 48.9% | [14] 98.5% | [15] 51.3% | [16] 91.6% | [17] 84.3% | [18] 94.8% | [19] 83.9% | [20] 66.1%
active: [5] -6.23%

O=c1oc2ccc(Cl)cc2c(=O)n1-c1ccc(Cl)cc1F
active: [1] -4.79% | [2] 4.88% | [3] -6.42% | [4] 3.59% | [5] -12.9% | [6] -20.9% | [7] 5.46% | [8] 5.1% | [9] 6.93% | [11] 4.6% | [12] -29.9% | [13] -17% | [14] 4.5% | [15] 7.63% | [16] -64.2% | [17] 1.24% | [18] -15.1% | [19] 0.632% | [20] 1.3%
inactive: [10] 15.3%

C[n+]1c2ccccc2nc2ccc(NCCO)cc21
inactive: [1] 90.6% | [2] 88.8% | [3] 98.1% | [4] 86.8% | [5] 30.9% | [6] 92.2% | [7] 86.2% | [8] 80.8% | [9] 68.8% | [10] 97.2% | [11] 68.2% | [12] 101% | [13] 77.2% | [14] 83.2% | [15] 63.7% | [16] 98.5% | [17] 90.8% | [18] 99.2% | [19] 92.8% | [20] 93.8%

COc1cc(NC(=O)CCSc2nc3ccccc3c(=O)n2CCc2ccccn2)cc(OC)c1OC
inactive: [1] 88.3% | [2] 88.8% | [3] 85.7% | [4] 83.5% | [5] 89.1% | [6] 25% | [7] 84% | [8] 84.3% | [9] 115% | [10] 103% | [11] 94.8% | [12] 59% | [13] 80.2% | [14] 75.2% | [15] 80.8% | [16] 88.4% | [17] 73.7% | [18] 93.2% | [19] 103% | [20] 96.4%

O=C(Nc1ccsc1C(=O)NC1CCCCC1)c1ccc(F)cc1
inactive: [1] 100% | [2] 116% | [3] 103% | [4] 98.3% | [5] 71.1% | [6] 108% | [7] 103% | [8] 101% | [9] 104% | [10] 119% | [11] 88.5% | [12] 99.9% | [13] 87.2% | [14] 95.6% | [15] 104% | [16] 110% | [17] 101% | [18] 114% | [19] 101% | [20] 95.6%

O=Cc1c(OCc2cnnn2CC(=O)Nc2ccc(Cl)cc2)ccc2ccccc12
inactive: [1] 101% | [2] 102% | [3] 101% | [4] 104% | [5] 103% | [6] 89.3% | [7] 104% | [8] 100% | [9] 115% | [10] 109% | [11] 98.6% | [12] 95.2% | [13] 98% | [14] 111% | [15] 99% | [16] 104% | [17] 94.5% | [18] 94.6% | [19] 100% | [20] 101%

Cc1nc(Nc2ccccn2)sc1C(=O)/C=C/c1ccc(Cl)cc1
active: [4] 3.86% | [6] -39.3% | [9] -21.5% | [10] 6.68% | [11] 8.43% | [16] 4.33% | [17] -8.91%
inactive: [1] 22.7% | [2] 32.1% | [3] 16.4% | [5] 31.8% | [7] 17.2% | [8] 19.7% | [12] 50.3% | [13] 20.4% | [14] 20.2% | [15] 19.9% | [18] 41.8% | [19] 11.6% | [20] 11.7%

COC(=O)/C(CCC=C(C)C)=C1\[C@@H](OC(C)=O)C[C@@]2(C)[C@H]1CC(=O)N[C@H]1[C@@]3(C)CCNC(=O)[C@@H](C)[C@@H]3CC[C@@]12C
inactive: [1] 99.2% | [2] 98.3% | [3] 106% | [4] 109% | [5] 106% | [6] 96.6% | [7] 106% | [8] 96.2% | [9] 109% | [10] 107% | [11] 101% | [12] 101% | [13] 102% | [14] 112% | [15] 101% | [16] 101% | [17] 103% | [18] 104% | [19] 98.5% | [20] 106%

— PubChem BioAssay (NCI)
